Results as given in PubChem BioAssay AID743402 (Broad Institute, 2014).
Hit rate of the full screen: of about 1,200 compounds, about 140 (12%) were called active.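 The calls were made as follows: active = fitted curve falls past -35% activity change at a dose under twice the top valid dose, in every replicate test; inconclusive = replicate tests disagree on the call; inactive = the rest, including activity in the opposite direction.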 Only a sample is shown.

Test: restoration of mutant CFTR halide transport – FRT cells, YFP quenching, cherry-pick, dose response (AID 743402);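 also: compounds act as correctors raising surface CFTR-F508del before acute activation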
Conditions: FRT CFTR-F508del YFP iodide quenching, 24 h, channel opened with forskolin and a potentiator; series mostly up to 26 µM; activity change, negative = more quenching (active): at the top concentration

Activity change, negative = more quenching (active), inactive:
NCC(=O)NNC(=O)OCC1c2ccccc2-c2ccccc21 0%
COc1ccc(OC)c(-c2cc(-c3cccnc3)nc(N)c2C#N)c1 -6.97%
COc1cccc(N=Nc2ccc3cccnc3c2O)c1 9.79%
O=C1NC(=Nc2ccc(O)cc2)S/C1=C/c1ccco1 -4.74%
COc1cc(/C=C2/SC(=Nc3ccc(O)cc3)NC2=O)cc(OC)c1O -5.56%
CC(=O)c1ccc(Nc2cc(C)nc3c(C)cc(C)cc23)cc1 12.9% [at 8 µM]
COc1ccc(Nc2nc(-c3sc(C)nc3C)cs2)cc1 -19.2%
COc1ccc(-c2ccc3c(c2)[C@H]2[C@H](CCN2S(=O)(=O)c2ccc(OC)cc2)[C@@H](CO)N3C)cc1 -10.7%
Cc1cccc(N2CCN(C(=O)c3c(-c4ccccc4)noc3C)CC2)c1C 3.33%
C[C@@H]1CN([C@@H](C)CO)C(=O)c2cc(NS(=O)(=O)c3ccc(Cl)cc3)ccc2O[C@@H]1CN(C)Cc1ccc(C(F)(F)F)cc1 5.3% [at 23.5 µM]
Nc1[nH]c(C(=O)c2ccccc2)c(-c2ccccc2C(F)(F)F)c1C(=O)NCCc1c[nH]c2ccccc12 31.2%
Cc1cc(C)c2nc(Cl)c(CN(Cc3ccco3)C(=O)Nc3ccccc3C)cc2c1 13.3%
COc1ccc(-c2ccnc(-c3ccc(O)cc3)n2)cc1 -26.7%
O=C(c1ccc(Br)cc1)c1cc([N+](=O)[O-])ccc1N1CCOCC1 0%
COc1ccc([N+](=O)[O-])cc1Nc1c2ccccc2nc2ccccc12 -20.9%
COC(=O)/C=C/c1ccccc1S(=O)(=O)N(Cc1ccccc1)Cc1ccco1 6.25%
NS(=O)(=O)c1ccc(S(=O)(=O)N(CCc2ccccc2)Cc2ccccn2)cc1 0%
CCN1CCN(c2cc(C)c3cc(NC(=O)c4ccc(OC)c(OC)c4)ccc3n2)CC1 15.6%
N=C1/C(=C/c2cccn2CCOc2ccccc2)C(=O)N=C2SC=C(c3ccccc3)N12 -19.4%
O=C1C=C(NCCc2cc(Br)c(O)c(Br)c2)C(=O)c2ncccc21 -7.97%
Nc1c(C(=O)c2ccco2)oc2ccccc12 3.85%
Nc1ccn(C2OC(CO)C(O)C2O)c(=O)n1 (configuration not stated) 13.3%
O=C(CCCl)Nc1nc2c(s1)CCc1ccccc1-2 1.61%
C[C@H]1CN([C@@H](C)CO)S(=O)(=O)c2ccc(C#CC3CCCCC3)cc2O[C@H]1CN(C)Cc1cccnc1 0%
CCOC(=O)c1ccc(N2CCOCC2)c(NC(=O)c2c(-c3ccccc3)noc2C)c1 0%
CCN(CC)c1ccc(/C=N/NC(=O)c2cnccn2)cc1 -23.3%
COc1ccc(NC(=O)c2cc(S(=O)(=O)N3CCOCC3)ccc2C)cc1S(=O)(=O)N1CCOCC1 -6.25%
